Consider 29 compounds from PubChem BioAssay (EPA / NIEHS).

Calls of active or inactive are those of the source. The calls were made as follows: active = hit-call score of the fitted dose curve at least 0.9, where 1 is the maximum; inactive = score below 0.9.

Read-out in one assay: Cyclin D2 (CCND2), CCND2 (gene 894)
Kind of assay: LTEA_HepaRG_CCND2: Life Technologies and Expression Analysis (LTEA) Assay for Cyclin D2 (CCND2) using HepaRG (AID 2283449).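 Also: CCND2 transcript measured by TaqMan qRT-PCR and normalised to three housekeeping genes.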 The conditions noted are these: mRNA level, 48 h; actives raise or lower the signal. The procedure, abridged: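 Differentiated human HepaRG cells were exposed for 48 h in serum-free induction medium to eight half-log concentrations topping at 100 uM (0.5% DMSO vehicle). CCND2 mRNA was quantified by TaqMan qRT-PCR, normalised to ACTB, GAPDH and POLR2A, and fitted bidirectionally against DMSO.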
Consider `CCCCCCCCCC[N+](C)(C)[O-]`, for which the result was inactive.
For the compound `Oc1ccc(O)cc1`, the compound was classed as inactive.
Same read-out and setting: next, `O=C1OC(c2ccc(O)cc2)(c2ccc(O)cc2)c2ccccc21`: “inactive”; `C#CC(O)C(CC)CCCC` (centres undefined): “inactive”.
Same read-out and setting: next, `O=C(O)c1[nH]n(-c2ccc(S(=O)(=O)O)cc2)c(=O)c1N=Nc1ccc(S(=O)(=O)O)cc1`: “inactive”.
Turning to `CS(=O)(=O)c1ccc([C@@H](C[C@H]2CCC(=O)C2)C(=O)Nc2cnccn2)cc1Cl`, the AC50 is 2.19 µM (active).
Regarding `CC1=C(C)S(=O)(=O)CCS1(=O)=O`, the outcome was inactive.
For `Oc1ccccc1O`, the outcome was inactive.
Same read-out and setting: the entry for `O=C1NC(=O)C(c2ccccc2)(c2ccccc2)N1` is “inactive”; for `CN(C)C(=O)NC1(c2ccccc2)CCN(CCC[C@]2(c3ccc(Cl)c(Cl)c3)CCCN(C(=O)c3ccccc3)C2)CC1` it is “inactive”.
On the same count and under the same terms, next, `CC(=O)O`: “inactive”; `O=C(O)CC(O)(CC(=O)O)C(=O)O`: “inactive”.
The same measure, in the same setting: next, `Cc1cc(Cc2ccc(N)c(C)c2)ccc1N`: “inactive”; `COc1ccc(C(=O)Nc2nc3ccccc3c(NCc3ccccc3)c2C#N)cc1`: “inactive”; `OCC(O)CO`: “inactive”.
As for `c1ccc2occc2c1`, the result was inactive.

Read-out in the next assay: Cyclin Dependent Kinase Inhibitor 1A (CDKN1A), CDKN1A (gene 1026)
The experiment in a line: LTEA_HepaRG_CDKN1A: Life Technologies and Expression Analysis (LTEA) Assay for Cyclin Dependent Kinase Inhibitor 1A (CDKN1A) using HepaRG (AID 2283450). The note with it: mRNA level, 48 h; actives raise or lower the signal. An outline of the steps: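 Differentiated HepaRG cells in serum-free induction medium, exposed 48 h in duplicate to eight half-log concentrations up to 100 uM in 0.5% DMSO. mRNA measured by TaqMan qRT-PCR, normalized to ACTB, GAPDH, POLR2A; bidirectional fit versus DMSO.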
With `Nc1nc(Cl)nc2c1ncn2[C@H]1C[C@H](O)[C@@H](CO)O1`, the AC50 is 0.168 µM (active).
Consider `CCCCCCCCCC[N+](C)(C)[O-]`, for which the compound was classed as inactive.
For `Oc1ccc(O)cc1`, the result was inactive.
For `O=C(O)CN(CC(=O)O)CC(=O)O`, the outcome was inactive.
Same read-out and setting: next, `O=C1c2c(O)cccc2Cc2cccc(O)c21`: “inactive”; `O=C1OC(c2ccc(O)cc2)(c2ccc(O)cc2)c2ccccc21`: “inactive”.
As for `CC(COCC(C)OC(=O)c1ccccc1)OC(=O)c1ccccc1` (centres undefined), the compound was classed as inactive.
On to `C#CC(O)C(CC)CCCC` (centres undefined), for which the call was inactive.
The same measure, in the same setting: the entry for `O=C(O)c1[nH]n(-c2ccc(S(=O)(=O)O)cc2)c(=O)c1N=Nc1ccc(S(=O)(=O)O)cc1` is “inactive”.
On the same count and under the same terms, the entry for `CS(=O)(=O)c1ccc([C@@H](C[C@H]2CCC(=O)C2)C(=O)Nc2cnccn2)cc1Cl` is “inactive”.
Consider `CC1=C(C)S(=O)(=O)CCS1(=O)=O`, for which the concentration at half-maximal activity (AC50) was 85.4 µM (active).
For `CCN(CC)CCOc1ccc(C(=C(Cl)c2ccccc2)c2ccccc2)cc1`, the result was inactive.
As for `Oc1ccccc1O`, the result was inactive.
Still for that read-out and setting: next, `O=C1NC(=O)C(c2ccccc2)(c2ccccc2)N1`: “inactive”.
With `CN(C)C(=O)NC1(c2ccccc2)CCN(CCC[C@]2(c3ccc(Cl)c(Cl)c3)CCCN(C(=O)c3ccccc3)C2)CC1`, the half-maximal activity concentration (AC50) is 18.4 µM (active).
As for `CC(=O)O`, the result was inactive.
Still for that read-out and setting: next, `O=C(Oc1ccccc1)c1cccc(C(=O)Oc2ccccc2)c1`: “inactive”.
Still for that read-out and setting: next, `O=C(O)CC(O)(CC(=O)O)C(=O)O`: “inactive”; `Cc1c(C)c2c(c(C)c1O)CCC(C)(COc1ccc(CC3SC(=O)NC3=O)cc1)O2` (centres undefined): “inactive”.
Regarding `CC(=O)[C@@]1(O)CC[C@H]2[C@@H]3CCC4=CC(=O)CC[C@]4(C)[C@H]3CC[C@@]21C`, the call was inactive.
On to `CCCCc1nc2cccnc2n1Cc1ccc(-c2ccccc2-c2nnn[nH]2)cc1`, for which the call was inactive.
On the same count and under the same terms, next, `CC(C)(O)c1ccc(CNC(=O)c2cccnc2Oc2ccc(F)cc2)cc1`: “inactive”; `Cc1cc(Cc2ccc(N)c(C)c2)ccc1N`: “inactive”.
As for `COc1ccc(C(=O)Nc2nc3ccccc3c(NCc3ccccc3)c2C#N)cc1`, the AC50 was 26.3 µM (active).
As for `S=c1[nH]c2ccccc2s1`, the outcome was inactive.
As for `CC(=O)O[C@]1(C(C)=O)CC[C@H]2[C@@H]3C=C(Cl)C4=CC(=O)[C@@H]5C[C@@H]5[C@]4(C)[C@H]3CC[C@@]21C`, the result was inactive.
Still for that read-out and setting: next, `OCC(O)CO`: “inactive”; `CCC(C)N(C)C(=O)c1cc2ccccc2c(-c2ccccc2Cl)n1` (centres undefined): “inactive”; `c1ccc2occc2c1`: “inactive”.

Read-out in another assay: Cyclin D1 (CCND1), CCND1 (gene 595)
The experiment in a line: LTEA_HepaRG_CCND1: Life Technologies and Expression Analysis (LTEA) Assay for Cyclin D1 (CCND1) using HepaRG (AID 2283451).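 As to AC50: TaqMan qRT-PCR transcript level normalised to ACTB GAPDH and POLR2A housekeeping genes.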 The note with it: mRNA level, 48 h; actives raise or lower the signal. An outline of the steps:
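Differentiated HepaRG cells exposed 48 h in serum-free induction medium to eight half-log concentrations from 100 uM top, 0.5% DMSO, duplicates. CCND1 mRNA measured by Fluidigm TaqMan qRT-PCR, normalised to ACTB, GAPDH, POLR2A; bidirectional fit.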
`Nc1nc(Cl)nc2c1ncn2[C@H]1C[C@H](O)[C@@H](CO)O1`: the AC50 was 3.49 µM (active).
In the case of `CCCCCCCCCC[N+](C)(C)[O-]`, the compound was called inactive.
Still for that read-out and setting: next, `Oc1ccc(O)cc1`: “inactive”; `O=C(O)CN(CC(=O)O)CC(=O)O`: “inactive”; `O=C1c2c(O)cccc2Cc2cccc(O)c21`: “inactive”.
In the case of `O=C1OC(c2ccc(O)cc2)(c2ccc(O)cc2)c2ccccc21`, the AC50 was 78.7 µM (active).
With `CC(COCC(C)OC(=O)c1ccccc1)OC(=O)c1ccccc1` (centres undefined), the result was inactive.
For the compound `C#CC(O)C(CC)CCCC` (centres undefined), the compound was classed as inactive.
For `O=C(O)c1[nH]n(-c2ccc(S(=O)(=O)O)cc2)c(=O)c1N=Nc1ccc(S(=O)(=O)O)cc1`, the outcome was inactive.
Consider `CS(=O)(=O)c1ccc([C@@H](C[C@H]2CCC(=O)C2)C(=O)Nc2cnccn2)cc1Cl`, for which the AC50 is 1.64 µM (active).
`CC1=C(C)S(=O)(=O)CCS1(=O)=O`: the outcome was inactive.
On to `CCN(CC)CCOc1ccc(C(=C(Cl)c2ccccc2)c2ccccc2)cc1`, for which the result was inactive.
On the same count and under the same terms, next, `Oc1ccccc1O`: “inactive”; `O=C1NC(=O)C(c2ccccc2)(c2ccccc2)N1`: “inactive”.
`CN(C)C(=O)NC1(c2ccccc2)CCN(CCC[C@]2(c3ccc(Cl)c(Cl)c3)CCCN(C(=O)c3ccccc3)C2)CC1`: the concentration at half-maximal activity (AC50) is 22.7 µM (active).
`CC(=O)O`: the compound was classed as inactive.
Consider `O=C(Oc1ccccc1)c1cccc(C(=O)Oc2ccccc2)c1`, for which the outcome was inactive.
In the case of `O=C(O)CC(O)(CC(=O)O)C(=O)O`, the result was inactive.
Same read-out and setting: the entry for `Cc1c(C)c2c(c(C)c1O)CCC(C)(COc1ccc(CC3SC(=O)NC3=O)cc1)O2` (centres undefined) is “inactive”; for `CC(=O)[C@@]1(O)CC[C@H]2[C@@H]3CCC4=CC(=O)CC[C@]4(C)[C@H]3CC[C@@]21C` it is “inactive”; for `CCCCc1nc2cccnc2n1Cc1ccc(-c2ccccc2-c2nnn[nH]2)cc1` it is “inactive”.
As for `CC(C)(O)c1ccc(CNC(=O)c2cccnc2Oc2ccc(F)cc2)cc1`, the compound was classed as inactive.
Same read-out and setting: the entry for `Cc1cc(Cc2ccc(N)c(C)c2)ccc1N` is “inactive”.
As for `COc1ccc(C(=O)Nc2nc3ccccc3c(NCc3ccccc3)c2C#N)cc1`, the AC50 was 16.8 µM (active).
As to `S=c1[nH]c2ccccc2s1`, the outcome was inactive.
As to `CC(=O)O[C@]1(C(C)=O)CC[C@H]2[C@@H]3C=C(Cl)C4=CC(=O)[C@@H]5C[C@@H]5[C@]4(C)[C@H]3CC[C@@]21C`, the call was inactive.
The same measure, in the same setting: the entry for `OCC(O)CO` is “inactive”.
In the case of `CCC(C)N(C)C(=O)c1cc2ccccc2c(-c2ccccc2Cl)n1` (centres undefined), the compound was classed as inactive.
`c1ccc2occc2c1`: the compound was classed as inactive.
